Results as given in PubChem BioAssay (NCI).
The panel holds about 83,000 compounds, 20% with a hit somewhere; the sample as a whole holds those more often.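 Cell lines were cultured in 96-well plates, exposed to a single compound concentration, and assessed for percent growth 48 hours later.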 Values without a mark were called inactive. The source made the active and inactive calls. Rule for the calls: active = growth percent below 10; inactive = the rest.

How the values were obtained:
Test in all cases: NCI-60 one-dose screen, 48 h (100 = growth as untreated, 0 = no growth, -100 = all killed)
Conditions in all cases: 10 µM unless noted
SK-MEL-2 melanoma = tested on: SK-MEL-2 melanoma
EKVX NSCLC = tested on: EKVX NSCLC
SN12C renal = tested on: SN12C renal
UO-31 renal = tested on: UO-31 renal
TK-10 renal = tested on: TK-10 renal
ACHN renal = tested on: ACHN renal
CAKI-1 renal = tested on: CAKI-1 renal
A498 renal = tested on: A498 renal
CCRF-CEM leukemia = tested on: CCRF-CEM leukemia
MOLT-4 leukemia = tested on: MOLT-4 leukemia
SR leukemia = tested on: SR leukemia
RPMI-8226 leukemia = tested on: RPMI-8226 leukemia
OVCAR-8 ovarian = tested on: OVCAR-8 ovarian
OVCAR-5 ovarian = tested on: OVCAR-5 ovarian
OVCAR-4 ovarian = tested on: OVCAR-4 ovarian
SK-OV-3 ovarian = tested on: SK-OV-3 ovarian
IGROV1 ovarian = tested on: IGROV1 ovarian
OVCAR-3 ovarian = tested on: OVCAR-3 ovarian
HS 578T breast = tested on: HS 578T breast
NCI/ADR-RES ovarian = tested on: NCI/ADR-RES ovarian

Compound: CC(=O)N1N=C(c2ccc(Nc3nc(Nc4ccc(F)cc4)nc(Nc4ccc(F)cc4)n3)cc2)CC1c1ccccc1 (stereo not given)
- growth (SK-MEL-2 melanoma): 59.9%
- growth (EKVX NSCLC): 105%
- growth (SN12C renal): 112%
- growth (UO-31 renal): 80.2%
- growth (TK-10 renal): 97.6%
- growth (ACHN renal): 84.6%
- growth (CAKI-1 renal): 114%
- growth (A498 renal): 85.5%
- growth (CCRF-CEM leukemia): -14.7% (active)
- growth (MOLT-4 leukemia): 70.2%
- growth (SR leukemia): 23.3%
- growth (RPMI-8226 leukemia): 33.9%
- growth (OVCAR-8 ovarian): 83%
- growth (OVCAR-5 ovarian): 72.3%
- growth (OVCAR-4 ovarian): 95.3%
- growth (SK-OV-3 ovarian): 89.2%
- growth (IGROV1 ovarian): 117%
- growth (OVCAR-3 ovarian): 141%
- growth (HS 578T breast): 94.8%
- growth (NCI/ADR-RES ovarian): 72.8%

Compound: COc1ccc(/C(C)=C(\c2ccc(OCCN3CCOCC3)cc2)c2ccc(OC(=O)C3CCCCC3)cc2)cc1
- growth (SK-MEL-2 melanoma): 104%
- growth (EKVX NSCLC): 107%
- growth (SN12C renal): 113%
- growth (UO-31 renal): 101%
- growth (TK-10 renal): 104%
- growth (ACHN renal): 98%
- growth (CAKI-1 renal): 101%
- growth (A498 renal): 110%
- growth (CCRF-CEM leukemia): 111%
- growth (MOLT-4 leukemia): 117%
- growth (SR leukemia): 112%
- growth (RPMI-8226 leukemia): 97.9%
- growth (OVCAR-8 ovarian): 105%
- growth (OVCAR-5 ovarian): 98.4%
- growth (OVCAR-4 ovarian): 111%
- growth (SK-OV-3 ovarian): 101%
- growth (IGROV1 ovarian): 102%
- growth (OVCAR-3 ovarian): 97.5%
- growth (HS 578T breast): 110%
- growth (NCI/ADR-RES ovarian): 102%

Compound: Cc1cc2nc(C(Cl)Cl)nc(-c3ccc(Cl)cc3)n2n1
- growth (SK-MEL-2 melanoma): 49.2%
- growth (EKVX NSCLC): -14% (active)
- growth (SN12C renal): 36.5%
- growth (UO-31 renal): -8.79% (active)
- growth (TK-10 renal): 4.92% (active)
- growth (ACHN renal): -41.7% (active)
- growth (CAKI-1 renal): -38% (active)
- growth (A498 renal): -16.9% (active)
- growth (CCRF-CEM leukemia): 29.2%
- growth (MOLT-4 leukemia): 21.6%
- growth (SR leukemia): 9.87% (active)
- growth (RPMI-8226 leukemia): -7.69% (active)
- growth (OVCAR-8 ovarian): 12.8%
- growth (OVCAR-5 ovarian): -0.203% (active)
- growth (OVCAR-4 ovarian): -19.6% (active)
- growth (SK-OV-3 ovarian): -6.97% (active)
- growth (IGROV1 ovarian): 5.11% (active)
- growth (OVCAR-3 ovarian): -26.6% (active)
- growth (HS 578T breast): -32% (active)
- growth (NCI/ADR-RES ovarian): -6.58% (active)

Compound: CCCCn1c(C(=O)c2c[nH]c3ccccc23)n[nH]c1=S
- growth (SK-MEL-2 melanoma): 91.9%
- growth (EKVX NSCLC): 90.3%
- growth (SN12C renal): 90%
- growth (UO-31 renal): 90.1%
- growth (TK-10 renal): 132%
- growth (ACHN renal): 102%
- growth (CAKI-1 renal): 79.3%
- growth (A498 renal): 92.1%
- growth (CCRF-CEM leukemia): 91.3%
- growth (MOLT-4 leukemia): 103%
- growth (SR leukemia): 91.7%
- growth (RPMI-8226 leukemia): 78.7%
- growth (OVCAR-8 ovarian): 93.1%
- growth (OVCAR-5 ovarian): 133%
- growth (OVCAR-4 ovarian): 92.4%
- growth (SK-OV-3 ovarian): 88.4%
- growth (IGROV1 ovarian): 87.7%
- growth (OVCAR-3 ovarian): 106%
- growth (HS 578T breast): 91%
- growth (NCI/ADR-RES ovarian): 107%

Compound: O=C(Cn1cc(CN2CCN(c3ccnc4cc(Cl)ccc34)CC2)nn1)Nc1cccc([N+](=O)[O-])c1
- growth (SK-MEL-2 melanoma): 97.1%
- growth (EKVX NSCLC): 94.4%
- growth (SN12C renal): 92.9%
- growth (UO-31 renal): 63.4%
- growth (TK-10 renal): 105%
- growth (ACHN renal): 87.7%
- growth (CAKI-1 renal): 76.4%
- growth (A498 renal): 90.7%
- growth (CCRF-CEM leukemia): 33.8%
- growth (MOLT-4 leukemia): 80%
- growth (SR leukemia): 33%
- growth (RPMI-8226 leukemia): 57.6%
- growth (OVCAR-8 ovarian): 74.7%
- growth (OVCAR-5 ovarian): 96.4%
- growth (OVCAR-4 ovarian): 92.4%
- growth (SK-OV-3 ovarian): 76.1%
- growth (IGROV1 ovarian): -94.7% (active)
- growth (OVCAR-3 ovarian): 87.9%
- growth (HS 578T breast): 82.6%
- growth (NCI/ADR-RES ovarian): 100%

Compound: C/C=C(\C)C(=O)N[C@H]1CC[C@]2(C)C3CC[C@@]4(C)C(CC[C@@H]4C(C)N(C)C)C3CCC2[C@H]1OC(C)=O (stereo not given in full)
- growth (SK-MEL-2 melanoma): -32.7% (active)
- growth (EKVX NSCLC): -11.3% (active)
- growth (SN12C renal): -3.57% (active)
- growth (UO-31 renal): -4.52% (active)
- growth (TK-10 renal): -48.3% (active)
- growth (ACHN renal): -65.1% (active)
- growth (CAKI-1 renal): -43.3% (active)
- growth (A498 renal): -32.9% (active)
- growth (CCRF-CEM leukemia): 1.62% (active)
- growth (MOLT-4 leukemia): 11.2%
- growth (SR leukemia): 7.3% (active)
- growth (RPMI-8226 leukemia): -15.3% (active)
- growth (OVCAR-8 ovarian): 24.9%
- growth (OVCAR-5 ovarian): 22%
- growth (OVCAR-4 ovarian): -23.3% (active)
- growth (SK-OV-3 ovarian): -21.4% (active)
- growth (IGROV1 ovarian): 9.32% (active)
- growth (OVCAR-3 ovarian): -53.9% (active)
- growth (HS 578T breast): -39.9% (active)
- growth (NCI/ADR-RES ovarian): 16.5%

Compound: COc1cc2ncnc(Nc3ccc(F)c(Cl)c3)c2cc1OCC(=O)N1CCCCC1
- growth (SK-MEL-2 melanoma): 88.1%
- growth (EKVX NSCLC): 63.5%
- growth (SN12C renal): 76.4%
- growth (UO-31 renal): 43.5%
- growth (TK-10 renal): 23.9%
- growth (ACHN renal): 32.2%
- growth (CAKI-1 renal): 44.5%
- growth (A498 renal): 43.5%
- growth (CCRF-CEM leukemia): 94.2%
- growth (MOLT-4 leukemia): 73.8%
- growth (SR leukemia): 74.6%
- growth (RPMI-8226 leukemia): 81.9%
- growth (OVCAR-8 ovarian): 89.2%
- growth (OVCAR-5 ovarian): 67%
- growth (OVCAR-4 ovarian): 71.7%
- growth (SK-OV-3 ovarian): 21.3%
- growth (IGROV1 ovarian): 42.8%
- growth (OVCAR-3 ovarian): 73.2%
- growth (HS 578T breast): 94.4%
- growth (NCI/ADR-RES ovarian): 62.1%
